aSyn UTR inh – MLPCN primary screen, SNCA 5' untranslated region; alpha-synuclein 5'UTR reporter, inhibitor activity; inhibition, % (tested at 7.5 µM); actives 0.82% (n = 300,000); AID 1813, 2009; in the data active = inhibition above about 60%;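 also: H4 neuroglioblastoma cells stably carrying SNCA 5'UTR luciferase fusion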
KLF5 inh – KLF5 expression inhibitors, primary screen, DLD-1 cells, luminescence; inhibition, % at 5 µM; actives 0.23% (n = 290,000); DLD-1 KLF5 promoter-luciferase reporter; AID 1700, 2009;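 active = inhibition above a per-plate limit of that plate's mean compound inhibition plus 3 SD, cut at about 60% in these data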;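 also: higher means less KLF5 promoter-driven luciferase light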
IEC-6 tox – cytotoxicity in IEC-6 intestinal epithelial cells, primary screen, cytotoxicity control for KLF5 inhibitor project, cell-based, luminescence | IEC-6 cytotoxicity, luminescence viability | inhibition, % at 5 µM | actives 0.78% (n = 290,000); in the data active = inhibition above about 22%
APP transl inh – inhibitors of APP translation via 5'UTR reporter, primary screen, APP 5'UTR luciferase, SH-SY5Y cells | SH-SY5Y APP 5'UTR-luciferase reporter, luminescence | actives 0.82% (n = 190,000) | inhibition, % at 2 µM | AID 1285, 2008;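 active = inhibition above a set limit, derived from the sample mean plus 3 SD, cut at about 45% in these data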
Ba/F3 V617F tox – reduced viability of JAK2V617F-dependent Ba/F3 cells, primary screen, JAK2V617F inhibitor project, cell-based, Ba/F3 EpoR-JAK2V617F, luminescence | ATP luminescence | inhibition, % at 5.6 µM | actives 1.1% (n = 220,000) | AID 1446, 2008;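 active = inhibition above the campaign mean plus 3 SD over all tested compounds, cut at about 24% in these data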;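 also: cytokine-independent growth of Ba/F3 cells driven by EpoR plus mutant JAK2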
BaF3 tox – parental Ba/F3 cell viability inhibition, counter-screen for JAK2V617F inhibitor project, murine pro-B, CellTiter-Glo luminescence | inhibition, % at 5.6 µM | AID 1486, 2009 | actives 1.1% (n = 220,000) | CellTiter-Glo ATP luminescence;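 active = inhibition above a per-campaign cutoff, the mean inhibition of all tested compounds plus 3 SD, cut at about 27% in these data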
Hits are given with their value; 0 = inactive; ? = inconclusive; - = no result given. Hits are enriched below; roughly 2.1% of the tested compounds scored in any of these assays.

SMILES | aSyn UTR inh | KLF5 inh | IEC-6 tox | APP transl inh | Ba/F3 V617F tox | BaF3 tox
Cc1cc([N+](=O)[O-])ccc1-c1ccc(C2Nc3ccccc3C(=O)N2O)o1 (centres undefined) | 83 | 0 | 0 | 54 | 0 | 0
CC(C)(CN1CCN(c2ccccc2)CC1)NS(=O)(=O)c1ccccc1 | 0 | 0 | 0 | - | 0 | 0
Cc1ccn2c(Nc3ccccc3)c(-c3ccccn3)nc2c1 | 0 | 0 | 0 | 59 | 0 | 0
CS(=O)(=O)N(CC(=O)NC1CC2CCC1C2)c1ccc(Oc2ccccc2)cc1 (centres undefined) | 0 | 0 | 0 | 0 | 0 | 0
CC1C/C(=C\c2cccnc2)C(=O)/C(=C/c2cccnc2)C1 (centres undefined) | - | 0 | 0 | 96 | 0 | 0
c1ccc(Cn2c[n+](Cc3ccccc3)c3ccccc32)cc1 | 0 | 0 | 0 | - | - | -
O=C(Nc1c(-c2ccccc2)nc2ccccn12)c1ccccc1F | 0 | 0 | 0 | - | - | -
COc1ccc(NC(=O)C(=O)NCC2CCCN2S(=O)(=O)c2ccc(C)cc2)cc1 (centres undefined) | 91 | - | - | - | - | -
CN(C)CC/C=C1\c2ccc(F)cc2Sc2cc(F)c(Cl)cc21 | 103 | - | - | - | - | -
Cc1ccc(CNC(=O)C2CCC(=O)N(CCCN3CCOCC3)C2)cc1 (centres undefined) | 0 | 0 | 0 | - | - | -
O=C(NC1CCCCCCC1)c1cc(COc2ccc3ncccc3c2)on1 | 0 | 0 | 0 | 0 | 0 | 39
Oc1[nH]c2c(Cl)cc(Cl)cc2c1N=NC(=S)NCC1CCCO1 (centres undefined) | 79 | 0 | 0 | 0 | 0 | 0
CCCc1ccc(-c2ccc(F)c(N)c2)nc1 | 99 | 0 | 0 | 0 | 0 | 0
COc1cc([C@@H]2c3cc4c(cc3[C@@H](NC3CCN(Cc5ccccc5)CC3)[C@H]3COC(=O)[C@H]23)OCO4)cc(OC)c1O | 103 | - | - | - | - | -
CCOc1ccc(-c2cc3cc(OC)c(OC)cc3c(C)n2)cc1 | 0 | 0 | 0 | 0 | 0 | 0
CCOc1ccccc1N(C)C(=O)C1CCN(S(=O)(=O)c2cccc3nonc23)CC1 | 0 | 0 | 0 | 63 | 0 | 0
Cc1ccc(NC(=O)CSc2n[nH]c(-c3ccccn3)n2)cc1 | ? | 0 | 0 | - | - | -
CC(C)c1ccc2c(c1)CCC1C(C)(CN)CCCC21C (centres undefined) | 96.7 | 0 | 0 | - | 96.4 | 79.4
CC(C)N(C)C(=O)C(=O)c1cccn1-c1cccc(Cl)c1C#N | 0 | 0 | 0 | 0 | 0 | 0
O=C1CSC(=Nc2cccc([N+](=O)[O-])c2)N1 | 0 | 0 | 0 | - | - | -
C/C(=N\Nc1nc2ccccc2[nH]1)c1cc2ccccc2o1 | 0 | 0 | 0 | 0 | 0 | 0
COC(=O)C1=C(C)NC(=O)/C1=C\N(C)C | 0 | 0 | 0 | 0 | 0 | 0
Cc1cccc(NC(=O)COC(=O)Cc2cccs2)c1C | 0 | - | - | - | - | -
CNC(=O)c1ccc(C)c(NC(=O)C2=C(C)OCCS2)c1 | 0 | 0 | 0 | - | - | -
Cc1ccccc1NC(=O)/C=C/c1cccs1 | 0 | 0 | 0 | 0 | 0 | 0
SMILES | aSyn UTR inh | KLF5 inh | IEC-6 tox | APP transl inh | Ba/F3 V617F tox | BaF3 tox
COc1ccc(-c2nc(NC(=O)CCNC(=O)c3ccco3)sc2C)cc1 | 0 | 0 | 0 | 0 | 0 | 28
O=C(CCc1nnc(-c2ccc(-c3ccccc3)cc2)o1)NCCc1ccccn1 | 90 | 0 | 0 | 0 | 0 | 0
Cc1ccc(-n2nc(C(=O)N3CCOCC3)cc2-c2ccc(Cl)cc2)cc1 | 0 | 0 | 0 | 0 | 0 | 0
CN(C1CCCCC1)C(CNS(=O)(=O)c1ccc(Cl)cc1)c1ccccc1 (centres undefined) | 0 | 0 | 0 | - | - | -
COc1ccc(C(=O)Nc2ccc(C)cn2)c(OC)c1 | 115 | 0 | 0 | 0 | 0 | 0
Cc1ccc(-c2nn(-c3ccccc3)cc2C=C2C(=O)CC(C)(C)CC2=O)cc1 | 0 | 0 | 0 | 0 | 0 | 0
C#CC(=O)N(c1ccc(OC)cc1OC)C(C(=O)NC1CCCC1)c1cccs1 (centres undefined) | 92 | 0 | 102 | 0 | 101 | 27
COc1ccc(Oc2c(Cl)cnn(-c3ccc(Cl)c(Cl)c3)c2=O)cc1 | 73 | 0 | 0 | 0 | 0 | 0
Cn1c(C(=O)N2CCCC(C(=O)O)C2)cc2sccc21 (centres undefined) | 0 | 0 | 0 | 0 | 0 | 95
O=C(Nc1nncs1)C1COc2ccccc2O1 (centres undefined) | 0 | 0 | 0 | 0 | 0 | 0
CCc1nc(SCC(=O)O)c(C#N)cc1C | 0 | 0 | 0 | 0 | 0 | 0
Cc1cccc(C=Nc2ccccc2C(N)=O)c1 | 0 | 0 | 0 | 0 | 0 | 0
O=C(CN1C(=O)NC(Cc2c[nH]c3ccccc23)C1=O)NCC(F)(F)F (centres undefined) | 0 | 0 | 0 | - | - | -
O=C(CSc1ccc(-c2ccc(Cl)cc2)nn1)NC1CCCC1 | 0 | 0 | 0 | - | - | -
COc1cc(C(=O)N/N=C(\C)c2ccc3c(c2)OCO3)cc(OC)c1OC | 0 | 0 | 89 | 91 | 73 | 72
CCOC(=O)c1c(C)[nH]c(C(=O)COC(=O)/C=C/c2ccc(OC(F)F)cc2)c1C | 0 | 0 | 0 | 0 | 0 | 65
O=C(N=C1SC2CS(=O)(=O)CC2N1c1ccccc1Cl)C1CCCO1 (centres undefined) | 0 | 0 | 0 | - | - | -
Cc1[nH]c2ccccc2c1C(=O)C(=O)NC1CC(=O)N(c2ccc(F)cc2)C1 (centres undefined) | 0 | - | - | - | - | -
CC1CCCCN1C(=O)CCn1c(=S)oc2ccccc21 (centres undefined) | 0 | 0 | 0 | - | 0 | 50
COc1ccc(Nc2oc(COc3ccccc3OC)nc2C#N)cc1 | 98 | 0 | 0 | 0 | 0 | 0
O=C(CCN1C(=O)c2ccccc2S1(=O)=O)Nc1ccc2c(c1)OCCO2 | 0 | 0 | 0 | 0 | 0 | 0
CN(C)CCCN(Cc1cc2cc3c(cc2[nH]c1=O)OCO3)C(=S)Nc1cccc(Cl)c1 | 0 | 0 | 0 | 0 | 36 | 46
O=C(Nc1nc(-c2ccccn2)cs1)c1ncc(Cl)c(Cl)c1Cl | 0 | 0 | 0 | 0 | 0 | 0
Cc1cc(C)c(NS(=O)(=O)c2cccc3cccnc23)c(C)c1 | 0 | 0 | 0 | 0 | 0 | 0
Cc1cc(C(=O)NN)c2cc(Br)ccc2n1 | 0 | 0 | 0 | 75 | 0 | 0
SMILES | aSyn UTR inh | KLF5 inh | IEC-6 tox | APP transl inh | Ba/F3 V617F tox | BaF3 tox
CCOC(=O)c1c(C)[nH]c2ccc(O)cc12 | 0 | 0 | 0 | 50 | 0 | 0
CC(C)Cn1c(N)c(C(=O)COC(=O)COc2cccc(C(F)(F)F)c2)c(=O)n(C)c1=O | 0 | 0 | 0 | - | - | -
COc1ccc(-c2csc(NC(=S)NC(=O)/C=C/c3ccco3)n2)cc1OC | 63 | 0 | 0 | 75 | 0 | 0
CC(C)n1cc(C(=O)NC2CC(C)(C)Cc3c2cnn3-c2ccccc2)cn1 (centres undefined) | 0 | 0 | 0 | - | - | -
CCCCCC(=O)N/N=C(\C)c1ccccn1 | 67 | 0 | 0 | 0 | 0 | 0
Nc1ccc(Br)c2cccnc12 | 0 | 0 | 0 | 0 | 0 | 0
CC(=O)Nc1cc[n+](C(C)C(=O)c2ccc(Br)cc2)cc1 (centres undefined) | 0 | 0 | 0 | 0 | 40 | 37
COc1cc2c(ccc3cc(OC)c(OC)c(O)c32)cc1O | 0 | - | - | - | - | -
CC1=CCC2COC(c3ccc[n+](Cc4ccccc4)c3)C1C2 (centres undefined) | 0 | 0 | 0 | 0 | 46 | 67
Cc1ccc2nc(-c3ccc4c(c3)NC(=O)CO4)cn2c1 | 0 | 0 | 0 | - | 0 | 0
